EC50 and Kd data for 2 molecules are collected here from publication PMC11062922 (Nature Chemical Biology, 2023).

In one experiment the test system is MAPK14. Details: species or system human, MV4-11 + K-562 + COLO205 + SK-N-BE2 + OVCAR-8. Particulars: compound concentrations:0.3nM, 1nM, 3nM, 10nM, 30nM, 100nM, 300nM, 1000nM,R2:0.95433345689641902,slope:0.62517275376181303,EC50 Standard Error, by the legend:Standard error of the EC50 estimation as provided by the drc package.
In another experiment the test system is MAPKAPK2. More on the design: species or system human, MV4-11 + K-562 + COLO205 + SK-N-BE2 + OVCAR-8. Particulars: compound concentrations:0.3nM, 1nM, 3nM, 10nM, 30nM, 100nM, 300nM, 1000nM,R2:0.91890870064253904,slope:1.05096662120135,EC50 Standard Error, by the legend:Standard error of the EC50 estimation as provided by the drc package.
Another experiment deals with RIPK2. Details: species or system human, MV4-11 + K-562 + COLO205 + SK-N-BE2 + OVCAR-8. Particulars: compound concentrations:0.3nM, 1nM, 3nM, 10nM, 30nM, 100nM, 300nM, 1000nM,R2:0.98843771673654501,slope:0.97698272947785902,EC50 Standard Error, by the legend:Standard error of the EC50 estimation as provided by the drc package.
The test system of another experiment is RIPK3. More on the design: species or system human, MV4-11 + K-562 + COLO205 + SK-N-BE2 + OVCAR-8. Particulars: compound concentrations:0.3nM, 1nM, 3nM, 10nM, 30nM, 100nM, 300nM, 1000nM,R2:0.88646274803772895,slope:5.0878054739021197,EC50 Standard Error, by the legend:Standard error of the EC50 estimation as provided by the drc package.
A further experiment concerns SPR. More on the design: species or system human, MV4-11 + K-562 + COLO205 + SK-N-BE2 + OVCAR-8. Particulars: compound concentrations:0.3nM, 1nM, 3nM, 10nM, 30nM, 100nM, 300nM, 1000nM,R2:0.99512909296274499,slope:1.24359258072984,EC50 Standard Error, by the legend:Standard error of the EC50 estimation as provided by the drc package.
In a further experiment the test system is TGFBR2. More on the design: species or system human, MV4-11 + K-562 + COLO205 + SK-N-BE2 + OVCAR-8. Particulars: compound concentrations:0.3nM, 1nM, 3nM, 10nM, 30nM, 100nM, 300nM, 1000nM,R2:0.95772159417417102,slope:0.90025260883160396,EC50 Standard Error, by the legend:Standard error of the EC50 estimation as provided by the drc package.
For the next experiment, the system named is AAK1. Particulars: compound concentrations:3nM, 10nM, 30nM, 100nM, 300nM, 1000nM, 3000nM, 30000nM,R2:0.99102510116180997,slope:1.0759365754475601,EC50 Standard Error, by the legend:Standard error of the EC50 estimation as provided by the drc package.
The next experiment relates to AURKA. Particulars: compound concentrations:3nM, 10nM, 30nM, 100nM, 300nM, 1000nM, 3000nM, 30000nM,R2:0.99130699388271104,slope:0.94634188293278299,EC50 Standard Error, by the legend:Standard error of the EC50 estimation as provided by the drc package.
The subject of the next experiment is AURKB. Particulars: compound concentrations:3nM, 10nM, 30nM, 100nM, 300nM, 1000nM, 3000nM, 30000nM,R2:0.99833060468955204,slope:0.90064720888108796,EC50 Standard Error, by the legend:Standard error of the EC50 estimation as provided by the drc package.
The subject of a further experiment is BCR. Particulars: compound concentrations:3nM, 10nM, 30nM, 100nM, 300nM, 1000nM, 3000nM, 30000nM,R2:0.97560136182595103,slope:1.05645406378656,EC50 Standard Error, by the legend:Standard error of the EC50 estimation as provided by the drc package.
In another experiment the test system is BMP2K. Particulars: compound concentrations:3nM, 10nM, 30nM, 100nM, 300nM, 1000nM, 3000nM, 30000nM,R2:0.98755156955359502,slope:1.4167647234137799,EC50 Standard Error, by the legend:Standard error of the EC50 estimation as provided by the drc package.
Another experiment has as its system BMPR2. Particulars: compound concentrations:3nM, 10nM, 30nM, 100nM, 300nM, 1000nM, 3000nM, 30000nM,R2:0.93324573239730002,slope:2.2231806087315,EC50 Standard Error, by the legend:Standard error of the EC50 estimation as provided by the drc package.
For the next experiment, the system named is CCNH. Particulars: compound concentrations:3nM, 10nM, 30nM, 100nM, 300nM, 1000nM, 3000nM, 30000nM,R2:0.984368608654974,slope:1.5961170242536,EC50 Standard Error, by the legend:Standard error of the EC50 estimation as provided by the drc package.
A further experiment has as its system CHEK1. Particulars: compound concentrations:3nM, 10nM, 30nM, 100nM, 300nM, 1000nM, 3000nM, 30000nM,R2:0.99154934454702504,slope:1.2455496028398201,EC50 Standard Error, by the legend:Standard error of the EC50 estimation as provided by the drc package.
For the next experiment, the system named is EPHA1. Particulars: compound concentrations:3nM, 10nM, 30nM, 100nM, 300nM, 1000nM, 3000nM, 30000nM,R2:0.96586410409124401,slope:0.42399886433003398,EC50 Standard Error, by the legend:Standard error of the EC50 estimation as provided by the drc package.
The subject of a further experiment is EPHA7. Particulars: compound concentrations:3nM, 10nM, 30nM, 100nM, 300nM, 1000nM, 3000nM, 30000nM,R2:0.88780253900259998,slope:1.37394463734268,EC50 Standard Error, by the legend:Standard error of the EC50 estimation as provided by the drc package.
The next experiment deals with FER. Particulars: compound concentrations:3nM, 10nM, 30nM, 100nM, 300nM, 1000nM, 3000nM, 30000nM,R2:0.99765697857562097,slope:1.03588430141815,EC50 Standard Error, by the legend:Standard error of the EC50 estimation as provided by the drc package.
In another experiment the test system is FLT3. Particulars: compound concentrations:3nM, 10nM, 30nM, 100nM, 300nM, 1000nM, 3000nM, 30000nM,R2:0.96575906270431899,slope:1.4210084972678201,EC50 Standard Error, by the legend:Standard error of the EC50 estimation as provided by the drc package.
Another experiment relates to FLT4. Particulars: compound concentrations:3nM, 10nM, 30nM, 100nM, 300nM, 1000nM, 3000nM, 30000nM,R2:0.97672359479992199,slope:1.0836870062150401,EC50 Standard Error, by the legend:Standard error of the EC50 estimation as provided by the drc package.
In the next experiment the test system is INCENP. Particulars: compound concentrations:3nM, 10nM, 30nM, 100nM, 300nM, 1000nM, 3000nM, 30000nM,R2:0.98280014886482903,slope:1.1847745210473,EC50 Standard Error, by the legend:Standard error of the EC50 estimation as provided by the drc package.

For orientation: EC50 means the concentration at which the effect is half-maximal. Regarding `Cl.NCc1ccc(-c2nc(-c3ccc(Cl)c(O)c3)c(-c3ccncc3)[nH]2)cc1` [SB-476429-A], the 50% effective concentration (EC50) is 174 nM in the experiment on MAPK14; 174 nM with MAPKAPK2; 55.9 nM in the experiment on RIPK2; 296 nM in the experiment on RIPK3; 32.8 nM in the experiment on SPR; 871 nM in the experiment on TGFBR2. Moreover, the Kd is 174 nM with MAPK14 (read-out: apparent Kd); 174 nM in the experiment on MAPKAPK2 (read-out: apparent Kd); 28.8 nM in the experiment with RIPK2 (read-out: apparent Kd); 289 nM in the experiment on RIPK3 (read-out: apparent Kd); 32.8 nM in the experiment with SPR (read-out: apparent Kd); 767 nM with TGFBR2 (read-out: apparent Kd).

As to TAK659, the EC50 with AAK1 is 997 nM; in the experiment with AURKA, 1280 nM; with AURKB, 161 nM; in the experiment on BCR, 1020 nM; in the experiment with BMP2K, 537 nM; in the experiment with BMPR2, 325 nM. Further, the EC50 was 1730 nM in the experiment on CCNH; 149 nM in the experiment with CHEK1; 2910 nM with EPHA1; 810 nM in the experiment with EPHA7; 316 nM with FER; 507 nM in the experiment with FLT3. For the same molecule, the values for the EC50 in the experiment with FLT4 and in the experiment with INCENP were 564 nM and 150 nM, respectively. Besides, the Kd in the experiment on AAK1 (read-out: apparent Kd) is 720 nM; in the experiment with AURKA (read-out: apparent Kd) it was 590 nM; in the experiment on AURKB (read-out: apparent Kd), 86.7 nM; in the experiment with BCR (read-out: apparent Kd) it was 528 nM; in the experiment with BMP2K (read-out: apparent Kd), 456 nM; in the experiment with BMPR2 (read-out: apparent Kd), 257 nM. The Kd is 1580 nM in the experiment with CCNH (read-out: apparent Kd); 133 nM in the experiment with CHEK1 (read-out: apparent Kd); 1000 nM with EPHA1 (read-out: apparent Kd); 617 nM in the experiment on EPHA7 (read-out: apparent Kd); 202 nM in the experiment with FER (read-out: apparent Kd); 313 nM in the experiment on FLT3 (read-out: apparent Kd). Also, the figures for the Kd in the experiment on FLT4 (read-out: apparent Kd) and with INCENP (read-out: apparent Kd) were 308 nM and 150 nM, respectively.
